SMILES strings stand for the structures. Results filed as inconclusive are left out. A call without a number means that no potency is given here. Active and inactive are the calls of the source. Calls come from the whole dose curve; as a rule, active = well fitted inhibition curve with a large enough effect; inconclusive = small, poorly fitted or top-dose-only effect; inactive = no such curve, though single readings can be large or run the other way.

The test system of test [1] is Zika virus NS2B-NS3 protease (unlinked complex). Kind of test: Primary screen GU Rhodamine qHTS for Zika virus inhibitors: Unlinked NS2B-NS3 protease assay (AID 1347159). Note: nearly all actives have a fitted effect of over 60% in size. The method in brief:
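Noncovalent NS2B hydrophilic domain–NS3 protease domain complex (25 nM) preincubated 15 min at room temperature with compounds (up to 114 microM) in 10 mM Tris-HCl pH 8.0, 0.01% Tween 20; 1.5 microM Rhodamine110 substrate added, fluorescence change over 15 min fitted to Hill equation.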

The subject of test [2] is Zika virus NS2B-NS3 protease (linked construct). In words: Primary screen NINDS Rhodamine qHTS for Zika virus inhibitors (AID 1347160). Note: nearly all actives have a fitted effect of over 55% in size. Summed up: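 Purified linked NS2B-NS3 protease (NS2B hydrophilic domain joined to NS3 protease by flexible linker), 25 nM in 10 mM Tris-HCl pH 8.0, 0.01% Tween 20. Compounds titrated, 15 min preincubation at room temperature; 1.5 microM Rhodamine110 substrate, FITC fluorescence change over 15 min.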
(In general: Quantitative high-throughput screening tests each substance at several concentrations.)

Take `CNC(C)C(=O)NC(C(=O)N1CCCC1C(=O)Nc1snnc1-c1ccccc1)C1CCCCC1` (stereo unspecified): the Potency result in test [1] and in test [2] was “inactive” in each case.
`CC1(NC(=O)c2ccc(C#Cc3cccc(F)c3)cn2)COC1`: the Potency entry in test [1] and in test [2] was “inactive” in each case.
Turning to `Cc1cc(F)c(C(=O)Nc2cccc(-c3nncn3C(C)C)n2)cc1-n1cnc(C2CC2)c1`, the Potency result in test [1] and in test [2] was “inactive” throughout.
As for `COc1cc(Br)c(S(=O)(=O)Nc2ccc(Cl)c(O[C@@H]3CCN(C)C3)c2)cc1OC`, the Potency result in test [1] and in test [2] was “inactive” throughout.
Regarding `Cc1ccccc1CN1CCn2c1nc1c(c2=O)CN(Cc2ccccc2)CC1`, the Potency result in test [1] and in test [2] was “inactive” each time.
With `Cc1ccc(-c2c(C(=O)CCl)n(CCCO)c3ncnc(N)c23)cc1`, the Potency result in test [1] and in test [2] was “inactive” in each case.
Consider `CCCC(CCC)C(=O)Nc1ccn([C@@H]2O[C@H](CO)[C@@H](O)C2(F)F)c(=O)n1`, for which the Potency entry in test [1] and in test [2] was “inactive” each time.
On to `CC(C)n1c(=O)c(C(=O)NC2CC3CCC(C2)N3C[C@@H](O)CN(C)S(C)(=O)=O)cc2ccccc21` (stereo partly specified), for which the Potency result in test [1] and in test [2] was “inactive” in each case.
With `C[C@@H](NC(=O)c1ccc(C#Cc2cccc(F)c2)cn1)C(C)(C)O`, the Potency result in test [1] and in test [2] was “inactive” in each case.
With `C=C1CC[C@@H]2[C@](C)(CO)[C@H](O)CC[C@@]2(C)[C@@H]1CC(O)C1=CCOC1=O` (stereo partly specified), the Potency entry in test [1] and in test [2] was “inactive” each time.
Regarding `OC[C@H]1O[C@@H](OC/C=C/c2ccc(O)cc2)[C@H](O)[C@@H](O)[C@@H]1O`, the Potency result in test [1] and in test [2] was “inactive” in each case.
As for `CN1CCC(c2cn(C)c3ccc(OS(=O)(=O)c4c(F)cccc4F)cc23)CC1`, the Potency entry in test [1] and in test [2] was “inactive” each time.
Regarding `COc1cc(/C=C/C(=O)NCCn2c(C(F)(F)F)cc3ccccc32)cc(OC)c1OC`, the Potency result in test [1] and in test [2] was “inactive” each time.

The record behind these values is PubChem BioAssay (NCATS).
